We go through 37 compounds from PubChem BioAssay (NCATS).

Inconclusive results are not listed. A call without a number means that no potency is given here. Calls of active or inactive are those of the source. The call rests on the fitted dose curve.

A short description of one assay: Primary qHTS for inhibitors of SARS-S pseudo-typed particle cell entry (AID 1479145). Further: nearly all actives have a fitted effect of over 45% in size. The settings on record: SARS-S pseudotyped particle cell entry, luciferase reporter; series mostly up to 57.1 µM. On the technique in general: qHTS replaces the single test concentration by a dilution series.
`C1N2CN3CN1CN(C2)C3`: the Potency result was “inactive”.

In the case of `O[C@@H]1CO[C@H]2[C@@H]1OC[C@@H]2O`, the Potency result is “inactive”.

As for `COc1cc2nc(N3CCN(C(=O)C4CCCO4)CC3)nc(N)c2cc1OC` (centres undefined), the Potency entry is “inactive”.

Take `C[C@@H](O)[C@H]1C(=O)N2C(C(=O)O)=C(S[C@@H]3CN[C@H](C(=O)N(C)C)C3)[C@H](C)[C@H]12`: the Potency entry is “inactive”.

Consider `C[C@@H]1C[C@H]2[C@@H]3CCC4=CC(=O)C=C[C@]4(C)[C@@]3(F)[C@@H](O)C[C@]2(C)[C@@]1(O)C(=O)CO`, for which the Potency entry was “inactive”.

For `COC(=O)C(c1ccccc1Cl)N1CCc2sccc2C1` (centres undefined), the Potency entry is “inactive”.

Turning to `O=C(C1CCCCC1)N1CC(=O)N2CCc3ccccc3C2C1` (centres undefined), the Potency result was “inactive”.

`CCCCCOC(=O)Nc1nc(=O)n([C@@H]2O[C@H](C)[C@@H](O)[C@H]2O)cc1F`: the Potency result was “inactive”.

On to `CN(CCOc1ccc(CC2SC(=O)NC2=O)cc1)c1ccccn1` (centres undefined), for which the Potency result was “inactive”.

Consider `Cc1ccccc1N1C(=O)c2cc(S(N)(=O)=O)c(Cl)cc2NC1C` (centres undefined), for which the Potency result is “inactive”.

Turning to `C[C@@H](O)[C@H]1C(=O)N2C(C(=O)O)=C(S[C@@H]3CN[C@H](CNS(N)(=O)=O)C3)[C@H](C)[C@H]12`, the Potency entry is “inactive”.

In the case of `CCN(CC)CCNC(=O)c1cc(Cl)c(N)cc1OC`, the Potency entry is “inactive”.

With `Cc1onc(-c2c(Cl)cccc2Cl)c1C(=O)N[C@@H]1C(=O)N2[C@@H]1SC(C)(C)[C@@H]2C(=O)O`, the Potency result was “inactive”.

`NC(=O)C(c1ccccc1)(c1ccccc1)[C@@H]1CCN(CCc2ccc3c(c2)CCO3)C1`: the Potency entry is “inactive”.

Take `CC1(C)O[C@@H]2[C@@H](CO[C@@]3(COS(N)(=O)=O)OC(C)(C)O[C@@H]23)O1`: the Potency entry is “inactive”.

Turning to `CN(C)c1cc(NC(=O)CNC(C)(C)C)c(O)c2c1C[C@@H]1C[C@H]3[C@H](N(C)C)C(=O)C(C(N)=O)=C(O)[C@@]3(O)C(=O)C1=C2O`, the Potency entry was “inactive”.

As to `O=C1OCCN1/N=C/c1ccc([N+](=O)[O-])o1`, the Potency result was “inactive”.

In the case of `Nc1nc2c(ncn2COC(CO)CO)c(=O)[nH]1`, the Potency entry was “inactive”.

Turning to `CC(=O)Oc1cc2c(s1)CCN(C(C(=O)C1CC1)c1ccccc1F)C2` (centres undefined), the Potency result was “inactive”.

For the compound `CCn1cc(C(=O)O)c(=O)c2ccc(C)nc21`, the Potency entry was “inactive”.

On to `CC(C)[N+](C)(CCOC(=O)C1c2ccccc2Oc2ccccc21)C(C)C`, for which the Potency entry was “inactive”.

Regarding `C[N+]1(C)CCC(OC(=O)C(O)(c2ccccc2)C2CCCC2)C1` (centres undefined), the Potency entry was “inactive”.

Turning to `Cc1ccc(-c2cc(C(F)(F)F)nn2-c2ccc(S(N)(=O)=O)cc2)cc1`, the Potency entry was “inactive”.

For the compound `C[C@@H](c1ncncc1F)C(O)(Cn1cncn1)c1ccc(F)cc1F` (some centres undefined), the Potency entry is “inactive”.

On to `CCOC(=O)C1=C(C)NC(C)=C(C(=O)OC)C1c1cccc(Cl)c1Cl` (centres undefined), for which the Potency entry was “inactive”.

For the compound `NNCCc1ccccc1`, the Potency entry is “inactive”.

As for `CN(CCOc1ccc(NS(C)(=O)=O)cc1)CCc1ccc(NS(C)(=O)=O)cc1`, the Potency result was “inactive”.

For `CN(N=O)C(=O)N[C@@H]1[C@@H](O)[C@H](O)[C@@H](CO)O[C@@H]1O`, the Potency entry was “inactive”.

Take `O=C(O)c1cn(C2CC2)c2cc(N3CCNCC3)c(F)cc2c1=O`: the Potency result is “inactive”.

On to `CCCCC1=NC2(CCCC2)C(=O)N1Cc1ccc(-c2ccccc2-c2nn[nH]n2)cc1`, for which the Potency result is “inactive”.

Turning to `CC1=NS(=O)(=O)c2cc(Cl)ccc2N1`, the Potency result was “inactive”.

With `CNCCc1ccccn1`, the Potency result is “inactive”.

Regarding `Cc1ccc(S(=O)(=O)NC(=O)NN2CC3CCCC3C2)cc1` (centres undefined), the Potency entry was “inactive”.

Consider `CCN1CCN(C(=O)N[C@@H](C(=O)N[C@@H]2C(=O)N3C(C(=O)O)=C(CSc4nnnn4C)CS[C@H]23)c2ccc(O)cc2)C(=O)C1=O`, for which the Potency entry is “inactive”.

`CCCc1cc(=O)[nH]c(=S)[nH]1`: the Potency entry was “inactive”.

For `CC(=O)SC[C@@H](C)C(=O)N1CCC[C@H]1C(=O)N[C@@H](Cc1ccccc1)C(=O)O`, the Potency result was “inactive”.

Take `COC(c1ccccc1)(c1ccccc1)[C@H](Oc1nc(C)cc(C)n1)C(=O)O`: the Potency result is “inactive”.

A short description of another assay: Primary qHTS for Huh7 cytotoxicity: counterscreen for inhibitors of MERS-S pseudotyped particle cell entry (AID 1479147). The note with it: cell viability read-out; series mostly up to 57.1 µM.
In the case of `C1N2CN3CN1CN(C2)C3`, the Potency result was “inactive”.

For the compound `O[C@@H]1CO[C@H]2[C@@H]1OC[C@@H]2O`, the Potency entry was “inactive”.

For the compound `COc1cc2nc(N3CCN(C(=O)C4CCCO4)CC3)nc(N)c2cc1OC` (centres undefined), the Potency entry is “inactive”.

`C[C@@H](O)[C@H]1C(=O)N2C(C(=O)O)=C(S[C@@H]3CN[C@H](C(=O)N(C)C)C3)[C@H](C)[C@H]12`: the Potency result was “inactive”.

On to `C[C@@H]1C[C@H]2[C@@H]3CCC4=CC(=O)C=C[C@]4(C)[C@@]3(F)[C@@H](O)C[C@]2(C)[C@@]1(O)C(=O)CO`, for which the Potency entry is “inactive”.

In the case of `COC(=O)C(c1ccccc1Cl)N1CCc2sccc2C1` (centres undefined), the Potency entry was “inactive”.

Consider `O=C(C1CCCCC1)N1CC(=O)N2CCc3ccccc3C2C1` (centres undefined), for which the Potency result was “inactive”.

On to `CCCCCOC(=O)Nc1nc(=O)n([C@@H]2O[C@H](C)[C@@H](O)[C@H]2O)cc1F`, for which the Potency result is “inactive”.

With `CN(CCOc1ccc(CC2SC(=O)NC2=O)cc1)c1ccccn1` (centres undefined), the Potency entry is “inactive”.

Regarding `Cc1ccccc1N1C(=O)c2cc(S(N)(=O)=O)c(Cl)cc2NC1C` (centres undefined), the Potency entry was “inactive”.

Consider `C[C@@H](O)[C@H]1C(=O)N2C(C(=O)O)=C(S[C@@H]3CN[C@H](CNS(N)(=O)=O)C3)[C@H](C)[C@H]12`, for which the Potency result is “inactive”.

In the case of `CCN(CC)CCNC(=O)c1cc(Cl)c(N)cc1OC`, the Potency result was “inactive”.

As to `Cc1onc(-c2c(Cl)cccc2Cl)c1C(=O)N[C@@H]1C(=O)N2[C@@H]1SC(C)(C)[C@@H]2C(=O)O`, the Potency result is “inactive”.

As for `NC(=O)C(c1ccccc1)(c1ccccc1)[C@@H]1CCN(CCc2ccc3c(c2)CCO3)C1`, the Potency result is “inactive”.

On to `CC1(C)O[C@@H]2[C@@H](CO[C@@]3(COS(N)(=O)=O)OC(C)(C)O[C@@H]23)O1`, for which the Potency entry is “inactive”.

Consider `CN(C)c1cc(NC(=O)CNC(C)(C)C)c(O)c2c1C[C@@H]1C[C@H]3[C@H](N(C)C)C(=O)C(C(N)=O)=C(O)[C@@]3(O)C(=O)C1=C2O`, for which the Potency entry is “inactive”.

`O=C1OCCN1/N=C/c1ccc([N+](=O)[O-])o1`: the Potency result is “inactive”.

For the compound `Nc1nc2c(ncn2COC(CO)CO)c(=O)[nH]1`, the Potency result was “inactive”.

Regarding `CC(=O)Oc1cc2c(s1)CCN(C(C(=O)C1CC1)c1ccccc1F)C2` (centres undefined), the Potency result was “inactive”.

Turning to `CCn1cc(C(=O)O)c(=O)c2ccc(C)nc21`, the Potency result is “inactive”.

As to `CC(C)[N+](C)(CCOC(=O)C1c2ccccc2Oc2ccccc21)C(C)C`, the Potency result was “inactive”.

Turning to `C[N+]1(C)CCC(OC(=O)C(O)(c2ccccc2)C2CCCC2)C1` (centres undefined), the Potency entry is “inactive”.

Regarding `Cc1ccc(-c2cc(C(F)(F)F)nn2-c2ccc(S(N)(=O)=O)cc2)cc1`, the Potency entry was “inactive”.

In the case of `C[C@@H](c1ncncc1F)C(O)(Cn1cncn1)c1ccc(F)cc1F` (some centres undefined), the Potency result was “inactive”.

For `CCOC(=O)C1=C(C)NC(C)=C(C(=O)OC)C1c1cccc(Cl)c1Cl` (centres undefined), the Potency result was “inactive”.

As for `NNCCc1ccccc1`, the Potency result was “inactive”.

With `CN(CCOc1ccc(NS(C)(=O)=O)cc1)CCc1ccc(NS(C)(=O)=O)cc1`, the Potency result was “inactive”.

With `CN(N=O)C(=O)N[C@@H]1[C@@H](O)[C@H](O)[C@@H](CO)O[C@@H]1O`, the Potency result is “inactive”.

Consider `O=C(O)c1cn(C2CC2)c2cc(N3CCNCC3)c(F)cc2c1=O`, for which the Potency result is “inactive”.

For `CCCCC1=NC2(CCCC2)C(=O)N1Cc1ccc(-c2ccccc2-c2nn[nH]n2)cc1`, the Potency entry was “inactive”.

Turning to `CC1=NS(=O)(=O)c2cc(Cl)ccc2N1`, the Potency entry is “inactive”.

`CNCCc1ccccn1`: the Potency entry was “inactive”.

Take `Cc1ccc(S(=O)(=O)NC(=O)NN2CC3CCCC3C2)cc1` (centres undefined): the Potency entry is “inactive”.

Regarding `CCN1CCN(C(=O)N[C@@H](C(=O)N[C@@H]2C(=O)N3C(C(=O)O)=C(CSc4nnnn4C)CS[C@H]23)c2ccc(O)cc2)C(=O)C1=O`, the Potency entry was “inactive”.

On to `CCCc1cc(=O)[nH]c(=S)[nH]1`, for which the Potency result is “inactive”.

Turning to `CC(=O)SC[C@@H](C)C(=O)N1CCC[C@H]1C(=O)N[C@@H](Cc1ccccc1)C(=O)O`, the Potency result was “inactive”.

As for `COC(c1ccccc1)(c1ccccc1)[C@H](Oc1nc(C)cc(C)n1)C(=O)O`, the Potency result is “inactive”.
